From PubChem BioAssay
Hits are enriched below; roughly 3.5% of the tested compounds scored in any of these assays.
FBA Mtb inh – Mtb FBA enzyme inhibitors, primary screen, biochemical, fluorescence, strain H37Rv; AID 588726, 2011; Fructose-bisphosphate aldolase (Mycobacterium tuberculosis (strain ATCC 25618 / H37Rv)), …; inhibition, % at 1 µM; purified M. tuberculosis FBA, fluorescence read-out; hit rate 2.3% among 360,000;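 also: 0% = vehicle and 100% = reference inhibitor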
GDH-TPI counter-1 – GDH-TPI coupling enzyme inhibitors, primary screen, artefact control for M. tuberculosis FBA inhibitor project, biochemical, absorbance, full deck; GDH-TPI coupled enzyme counterscreen, NADH absorbance; inhibition, % at 4.8 µM; hit rate 1.2% among 360,000; AID 588335, 2011; in the data active = inhibition above about 30%;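 also: 0% = DMSO wells and 100% = wells lacking the enzyme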
Mtb UGM inh – M. tuberculosis UGM enzyme inhibitors, primary screen, biochemical, fluorescence polarization, single point | inhibition, % at 10 µM | purified UGM, fluorescence polarization probe displacement | hit rate 0.06% among 320,000 | UDP-galactopyranose mutase (Mycobacterium tuberculosis (strain ATCC 25618 / H37Rv)), …; in the data active = inhibition above about 10%, passing the limit was not always enough
Rv3671c inh – Rv3671c serine protease inhibitors, primary screen, biochemical, fluorescence polarization, M. tuberculosis H37Rv; inhibition, % at 5.96 µM; P9WHR9; hit rate 0.048% among 320,000; in the data active = inhibition above about 38%;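 also: extracellular domain of Rv3671c used as enzyme; 0% = enzyme with DMSO and 100% = no enzyme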
Target sequence (P9WHR9 whole entry, looked up, the tested form may be a part): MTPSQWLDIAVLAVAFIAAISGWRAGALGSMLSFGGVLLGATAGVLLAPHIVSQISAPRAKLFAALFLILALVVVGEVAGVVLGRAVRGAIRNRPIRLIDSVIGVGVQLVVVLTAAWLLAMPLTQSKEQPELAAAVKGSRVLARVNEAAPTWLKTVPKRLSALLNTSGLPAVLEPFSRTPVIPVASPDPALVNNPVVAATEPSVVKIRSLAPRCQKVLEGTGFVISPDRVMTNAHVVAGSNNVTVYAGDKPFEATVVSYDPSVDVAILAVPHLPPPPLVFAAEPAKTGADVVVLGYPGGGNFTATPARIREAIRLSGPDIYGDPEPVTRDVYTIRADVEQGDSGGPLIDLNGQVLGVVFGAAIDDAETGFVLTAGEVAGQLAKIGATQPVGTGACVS
Mtb FBA confirm – M. tuberculosis aldolase blockers, biochemical, fluorescence, strain H37Rv, confirmation; inhibition, % at 1 µM; hit rate 78% among 5,600; shares compounds with FBA Mtb inh; purified M. tuberculosis FBA, fluorescence read-out;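 also: 0% = vehicle wells and 100% = reference inhibitor wells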
GDH-TPI counter-2 – GDH-TPI coupling enzyme inhibitors, artefact control for M. tuberculosis FBA inhibitor project, biochemical, fluorescence, high throughput; shares compounds with FBA Mtb inh; GDH-TPI coupled enzyme counterscreen; inhibition, % at 1 µM; hit rate 81% among 5,600; in the data active = inhibition above about 10%
* marks the source's active call; other numbers are inactive results; / = no result shown; + = active, no number. Rule as the data show it, unless noted: active = inhibition above about 27%; inactive = the rest.

SMILES	FBA Mtb inh	GDH-TPI counter-1	Mtb UGM inh	Rv3671c inh	Mtb FBA confirm	GDH-TPI counter-2
CCOC(=O)N1CCN(C(=O)Nc2cccc3ccccc23)CC1	31*	-5	/	-2	170*	156*
CCc1nc2c(OCC(=O)C(C)(C)C)cccn2c1N(C)C(=O)CC(C)C	0	-6	/	/	/	/
COc1ccc(OC)c(/C=C/C(=O)NCCc2nc3ccccc3[nH]2)c1	50*	16	1	-2	83*	53*
COCCn1nc2cc(C(=O)NCC34CC5CC(CC(C5)C3)C4)ccc2c1OC	43*	9	4	1	+	+
CC(=O)Nc1ccc(C(=O)OCC(=O)Nc2c(C)n(C)n(-c3ccccc3)c2=O)cc1	1	7	1	10	/	/
COc1ccc2c(c1)oc(=O)c1ccccc12	88*	5	-1	-2	41*	31*
N#Cc1cc(Cl)c(NCC2CCCO2)cc1C#N (configuration not stated)	38*	21	4	5	77*	65*
O=C(Nc1ncccc1O)c1ccc(S(=O)(=O)Nc2ccccc2)cc1	-3	10	-1	4	/	/
O=C(CSc1nc2scc(-c3ccccc3)c2c(=O)[nH]1)Nc1ccccc1	33*	15	0	-25	-7	-6
Cc1cc(OC(C)C(=O)NCC2CCC(C(=O)O)CC2)c2c3c(c(=O)oc2c1)CCC3 (configuration not stated)	20	7	2	-5	/	/
Cc1cc(S(=O)(=O)NCc2ccc(N3CCN(C)CC3)cc2)c(C)s1	2	13	2	8	/	/
COc1ccc(S(=O)(=O)N2CCOC2CNC(=O)C(=O)NCCN2CCOCC2)cc1C (configuration not stated)	-1	4	-2	0	/	/
CCOc1cccc(/C=N/Nc2nc(N3CCCC3)nc(N3CCCC3)n2)c1O	-2	5	-2	11	/	/
Cc1ccc(-c2nc3c(c(=O)[nH]c(=O)n3Cc3ccccc3)n2Cc2ccccc2)o1	38*	10	/	/	153*	133*
Nc1cc(C(=O)OCC(=O)N2CCCC2)ccc1Cl	16	-4	2	-1	/	/
Cc1ccc(S(=O)(=O)N2CN(CC3CCCO3)c3nc4ccccc4nc32)c(C)c1 (configuration not stated)	8	6	0	5	/	/
COc1cc(OC)cc(-c2c(C#Cc3ccsc3)c3cc(-c4ccc(C(N)=O)cc4)ccc3n2C)c1	32*	3	-1	2	36*	16*
O=C(N/N=C/c1ccc(N2CCOCC2)cc1)c1ccccc1NS(=O)(=O)c1cccs1	44*	38*	3	7	+	+
O=C(NCC12CC3CC(CC(C3)C1)C2)c1nc2ncccn2n1	0	-15	0	1	/	/
CCN(CC(=O)N1CCc2ccccc2C1)S(=O)(=O)c1ccc2ccccc2c1	5	-6	-2	-3	/	/
O=C(NCCCN1CCOCC1)c1cc2ccccc2cc1O	2	-4	0	4	/	/
O=C1C=C(c2cnc3ccccc3c2)C[C@@H](c2ccc3c(c2)OCO3)C1	2	10	0	-17	/	/
Cc1ccccc1C(=O)/C=C1/SCC(=O)N1C	-4	17	0	8	/	/
COC(=O)/C=c1\[nH]c2nnc(C)n2c1=O	84*	9	-1	-1	+	+
CCOC(=O)c1cnc2c(C)cccc2c1NCc1ccco1	10	8	-2	0	/	/
SMILES	FBA Mtb inh	GDH-TPI counter-1	Mtb UGM inh	Rv3671c inh	Mtb FBA confirm	GDH-TPI counter-2
CCOc1c2ccc(C(=O)NCc3ccc(C)cc3)cc2nn1CC	67*	12	4	1	67*	45*
COc1ccc2c(c1)cc(C(=O)N[C@@H](CCSC)C(=O)N1CCC[C@H]1C(=O)O)n2C	111*	9	3	0	0	-1
CCCCn1c(=O)c(C(=O)Nc2ccccc2S(N)(=O)=O)c(O)c2ccccc21	4	7	3	-12	/	/
CNC(=S)N1N=C(c2ccccc2)CC1c1ccccc1Cl (configuration not stated)	2	6	4	-2	/	/
Cn1c2ccccc2c2c(C(=O)NCCCN3CCCC3=O)cn(C3CCCCC3)c(=O)c21	35*	12	-2	7	98*	85*
S=c1[nH]cc(-c2ccccc2)[nH]1	53*	-4	3	5	60*	60*
Cc1ccc(S(=O)(=O)N2CCC(C(=O)NNC(=O)c3ccccc3O)CC2)cc1	19	14	2	14	/	/
COc1ccc(C2Nc3ccccc3C(=O)N2Cc2ccccc2)cc1COc1ccccn1 (configuration not stated)	78*	-8	-5	4	64*	54*
Nc1cc(Cl)ccc1C(=O)OCC(=O)N1CCCCCC1	60*	8	0	5	-7	-8
Oc1ccc(C[C@H]2CNC(=S)N2CC2CCCN2C[C@H](Cc2ccccc2)N2C[C@H](Cc3ccc(O)cc3)N(CC3CCCCC3)C2=S)cc1 (some centres not stated)	0	/	/	/	/	/
CCCCC[n+]1cccc2c3ccccc3ccc21	100*	9	0	-2	85*	61*
O=C(OCC(=O)N(Cc1ccccc1)Cc1ccccc1)c1ccccc1NCCO	95*	9	-1	-8	4	-2
CCc1ccc(Nc2ncc3c(n2)CC(C)CC3=O)cc1 (configuration not stated)	-1	1	1	6	/	/
CCOc1ccc(C(=O)NCC2CCCN2S(=O)(=O)c2cccs2)cc1 (configuration not stated)	-1	1	-4	-1	/	/
CC(=O)N1CCN(c2nc(CC(C)C)c3c(c2C#N)CCC3)CC1	38*	17	3	0	48*	35*
Cn1nc(-c2ccc(Cl)cc2)cc1NC(=O)CCCC(=O)O	1	-1	-3	5	/	/
CCOC(=O)NC1Cc2ccccc2C1Sc1ccccn1 (configuration not stated)	-2	-9	0	-8	/	/
Cc1nc2cc(-c3ccc(Cl)cc3)nn2c(NCCN(C)C)c1C	0	1	-1	-4	/	/
CC1=CC=CC2=NC(=O)CC(C)(C(=O)N(CC(=O)NC3CCCC3)Cc3ccc(Cl)cc3)N12 (configuration not stated)	106*	16	-1	4	+	+
Cc1cc(OCC(=O)Nc2ccc(CN3CCOCC3)cc2)c2c(C)cc(=O)oc2c1	77*	-2	0	-5	52*	33*
O=C(O)COc1c(-c2ccccc2)oc2ccccc2c1=O	2	10	-1	3	/	/
O=C(O)C1CCCCN1c1ccccc1[N+](=O)[O-] (configuration not stated)	-1	/	/	/	/	/
O=C(COC(=O)c1ccc(O)cc1)Nc1cc(C(F)(F)F)ccc1N1CCOCC1	3	-3	1	-3	/	/
CCOC(=O)CSc1n[nH]c(NC(=O)NC(C)C)n1	-1	-2	-2	3	/	/
